# The list is not random: actives were taken first. Their share in the collection is about 11%.
# Luciferase inh: blocks purified firefly luciferase enzyme activity | P08659 | purified P. pyralis luciferase, luminescence, biochemical | Potency, µM (top dose mostly 115 µM), hits mostly inhibitors | hit rate 2.5% among 76,000; also: nearly all actives have a fitted effect of over 65% in size
#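 Luminescence read by CCD imager after adding enzyme (10nM final) to wells holding compound, titrated in qHTS. Substrates 10uM each D-luciferin and ATP; buffer 50mM Tris acetate pH 7.5, 10mM Mg acetate, Tween-20, BSA.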
# NPR1 antag: human Npr1 receptor antagonism | HEK293 hNpr1 GloSensor cGMP, ANP-stimulated luminescence | Potency, µM (titrated, usually from 46.3 µM), actives largely listed as inhibitors | P16066 | hit rate 1.6% among 76,000 | AID 1347048; calls by dose curve; also: nearly all actives have a fitted effect of over 60% in size
#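 Compound pre-incubated 30 min at room temperature on GloSensor-loaded HEK293 cells stably carrying hNpr1 and the pGS-40F cGMP biosensor. Stimulation uses hNppA at 0.1 nM final; luminescence is taken at baseline and 20 min post-agonist.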
# NIH3T3 tox: NIH 3T3 cell cytotoxicity; NIH 3T3 viability, CellTiter-Glo ATP luminescence, 48-72 h; Potency, µM (top dose mostly 96.7 µM), actives largely listed as inhibitors; hit rate 4.3% among 94,000; also: nearly all actives have a fitted effect of over 55% in size
#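 NIH 3T3 cells at 400 cells/well received 23 nL of compound by pintool and were incubated 48 or 72 h at 37 °C. Viability was read as ATP-coupled CellTiter-Glo luminescence.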
# HEK cytotox: HEK 293 cell cytotoxicity. HEK 293 viability, ATP luminescence (CellTiter-Glo), 48-72 h. hit rate 6.6% among 94,000. AID 1345083. Potency, µM (doses to about 115 µM), hits mostly inhibitors; also: nearly all actives have a fitted effect of over 60% in size
#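 HEK 293 cells seeded at 250 cells/well were exposed to compound for 48 or 72 hr at 37 degree Celsius. Viability taken as ATP content by CellTiter-Glo luminescence.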
# Numbers stand for hits; i = inactive; ? = inconclusive; nt = not tested or not shown. Unless noted, calls follow the shape of the dose curve; as a rule, active = well fitted curve in the direction sought with a large enough effect; inconclusive = small, poorly fitted or top-dose-only effect, or another doubt; inactive = no such curve, though single readings can be large; an effect the other way counts as inactive or inconclusive.
SMILES,Luciferase inh,NPR1 antag,NIH3T3 tox,HEK cytotox
COc1ccc(CN[C@@H]2C=C[C@@H](c3c(C)nn(-c4ccccc4)c3C)C2)cc1,?,i,50µM,28µM
COC(=O)[C@@H]1Cc2c([nH]c3ccccc23)[C@@H]2C[C@@H](NC(C)C)C[C@@H](c3ccc(F)cc3)N12,i,i,28µM,28µM
Cc1ccc(NC(=O)COc2cccc(-c3nnc4n3CCCC4)c2)cc1,i,i,i,i
COc1ccc(NC(=O)[C@@H]2C[C@@H](c3cccc(C(F)(F)F)c3)N(C)C2)c(C)c1,i,i,?,?
CC(=O)N1CCN(c2nccc(Nc3ccccc3F)n2)CC1,nt,nt,i,?
CSc1ccc(CNC(=O)c2noc(-c3ccc(F)cc3)n2)cc1,28µM,i,?,i
CC(=O)Nc1ccc(NC(=O)Cn2ccn3nc4c(c3c2=O)CCCCC4)cc1,i,i,?,35.5µM
C=CCN(C)C(=O)[C@@H]1Cc2cn(Cc3cc(C)on3)c3cccc(c23)[C@H](CC(C)C)N1,i,i,71µM,71µM
O=C1NCc2ccccc2CC12CCN(Cc1ccc(F)cc1)CC2,nt,nt,i,?
Cc1nn2c(c1-c1ccccc1N1CCCC1)N(C(=O)C1CCOCC1)CCC2,i,i,?,100µM
O=C(c1ccc(Cl)cc1)N1CCC([C@@H]2CNC[C@H]2CO)CC1,i,i,i,?
CC(C)CN1C(=O)COC[C@@H]1[C@H](O)c1ccc(NC(=O)c2ccc(C#N)cc2)cc1,?,i,i,?
COc1ccc(-c2cc(N3CCC(NC(=O)c4ccncc4)C3)n[nH]2)cc1 (stereo not drawn),?,i,i,?
Cc1cc(Cn2cc3c4c(cccc42)[C@H](CC(C)C)N[C@H](C(=O)NCCN(C)C)C3)no1,i,i,22µM,35µM
COc1ccc(-c2cnc([C@@H]3COCCN3C3CCN(C(C)=O)CC3)[nH]2)cc1,i,i,i,i
COCCN1CCCCCC(O)c2cc(C(=O)N(C)Cc3cccnc3)ccc21 (stereo not drawn),i,i,?,?
COC(=O)N1CCCC2(C1)C(=NC1CCCCC1)NC(=O)N2c1cccnc1 (stereo not drawn),i,i,i,i
O=C(C1CC1)N1CCC2(CC1)CC(N(Cc1ccc(F)cc1)C1CC1)CCO2 (stereo not drawn),i,i,i,?
Cn1c(CNC(=O)C2(C)CCCCC(=O)N2)nc2ccccc21 (stereo not drawn),i,i,40µM,45µM
CC(C)CCNC(=O)CCC1CCN(C(=O)c2ccccc2F)CC1,28.2µM,i,i,i
CC(=O)N1CCN(C(=O)c2cccc(-c3ccccn3)c2)CC1,nt,nt,i,i
COc1cncc([C@@H](NC(=O)Cc2ccsc2)C2CC(O)C2)c1 (stereo partly drawn),i,i,i,i
O=C(NC1CCCc2c1cnn2-c1ccccn1)c1cn[nH]c1-n1cnnn1 (stereo not drawn),i,i,i,i
Cc1ccccc1-c1cc2c(nc1-c1ccccc1)nc(C(=O)NCCN(C)C)n2C,i,?,25µM,35µM
COc1ccc(-c2noc(-c3ncn4c3COC(c3ccc(F)cc3)C4)n2)cc1OC (stereo not drawn),i,i,28.2µM,?
SMILES,Luciferase inh,NPR1 antag,NIH3T3 tox,HEK cytotox
c1ccc2[nH]c(N3CCN(Cc4cc5n(n4)CCCNC5)CC3)nc2c1,i,i,i,i
c1ccc(CCc2noc(-c3ccc(N4CCCOCC4)nc3)n2)cc1,31.6µM,?,?,?
Cc1ccc([S+](=O)([O-])NCCNC(=O)c2ccc(-c3cncnc3)cc2)cc1,nt,nt,i,i
OCCN1CCN(c2ccc(-c3nc(-c4cccc(C(F)(F)F)c4)no3)cn2)CC1,28µM,?,25µM,?
O=C(NCC1CN(Cc2cccnc2)CC12CN(c1ccccc1)C2)Nc1ccccc1 (stereo not drawn),i,i,i,?
COc1cccc(C(=O)N2CC(Oc3ccc(-c4nc(-c5ccccc5)no4)cc3)C2)c1,i,i,?,22µM
O=c1n(-c2ccc(Cl)cc2)nc2n1CCN(Cc1ccccc1)C2,nt,nt,8.91µM,?
COCCNC(=O)c1cn2cc(-c3ccc(C)cc3)sc2n1,nt,nt,?,100µM
Cc1cc2cc(-c3c(C)noc3C)nc(-c3ccc([S+](C)(=O)[O-])cc3)c2o1,i,i,?,i
c1cnc(N2CCC3(CCCN3Cc3ccc(-c4ccn[nH]4)o3)CC2)nc1,i,i,i,i
COc1ccc(Cn2c3c(c(=O)n2Cc2ccccc2)CCN(C(=O)c2nc4ccccc4[nH]2)C3)cc1,i,i,20µM,?
CN1CCC2(C1)CN(Cc1ccccc1)c1ccc(C(=O)NC3CCCCC3)cc12 (stereo not drawn),i,i,?,79.4µM
Cc1c(-c2ccccc2)[nH]c2c(CNC(=O)CCc3nncn3C)cc(Cl)cc12,22µM,i,?,?
COc1cccc(NC(=O)c2ccnc(-c3nnc4ccc(Nc5ccccc5)nn34)c2)c1,i,i,35µM,40µM
O=C1[C@@H]2C[C@@H](O)CN2C2(CN(Cc3cccc(OC(F)(F)F)c3)C2)C(=O)N1Cc1cccc(Cl)c1,i,i,?,?
O=c1n(-c2ccc([N+](=O)[O-])cc2)nc2n1CCN(CC1CC1)C2,?,?,?,35.5µM
COc1ccc(Cl)cc1-c1ccc2c(c1)C(=O)N1C[C@@H](NS(=O)(=O)c3ccc(F)cc3)C[C@H]1C(=O)N2,i,i,?,35µM
CSc1ccccc1-c1nc(C2CCOC2)no1 (stereo not drawn),i,i,?,i
COc1ccc(CN2CC(Oc3ccc(F)cc3C)C2)cc1,i,i,40µM,71µM
CCCC1=Nc2cc(C(=O)NCCc3ccccc3)ccc2Sc2ccc(C)cc21,i,i,i,?
Clc1cc(NCC2CCCCCC2)n2nccc2n1,i,i,32µM,?
Cc1cccc(C(=O)N2CCC(Cc3nncn3CC3CC3)CC2)c1,i,i,i,i
CCCNC(=O)[C@@H]1Cc2cn(Cc3cccnc3)c3cccc(c23)[C@H](CC(C)C)N1,i,i,89µM,?
Cc1cccc(CN2CCOc3c(O)cc(-c4ccccc4C)cc3C2)n1,i,i,?,?
CC1=C[C@@H](CNC(=O)c2ccccn2)[C@H](C(C)C)C[C@H]1CC(=O)N1CCCC1,i,i,100µM,?
Cc1ccc(NC(=O)Cn2ccn3nc(-c4ccccc4)c(CO)c3c2=O)cc1C,i,i,?,?
C[C@@]12CO[C@@H](Cc3ccccc3)O[C@@H]1CC[C@]1(C)[C@@H]2CC[C@@H](O)[C@H]1CC(=O)N1CCCC1,i,i,i,i
O=C(c1ccc(F)cc1)N1CCN(CCCn2nc3n(c2=O)CCCC3)CC1,nt,nt,i,i
